In all, about 310,000 compounds went through this assay and about 14,000 (4.5%) showed an effect of 50% or more. Effects have a minus sign here. Only a selection was taken, and strong results are over-represented in it overall.
The compounds below were run against human ether-à-go-go-related gene (hERG) potassium channel (human, UniProt Q12809) (assay: primary screen, population patch clamp on CHO cells stably expressing hERG; higher = less effect of the substance).
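Also: peak tail current of the secondary pulse compared with the same well before compound.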

Chain of human ether-à-go-go-related gene (hERG) potassium channel (Q12809 whole entry, looked up): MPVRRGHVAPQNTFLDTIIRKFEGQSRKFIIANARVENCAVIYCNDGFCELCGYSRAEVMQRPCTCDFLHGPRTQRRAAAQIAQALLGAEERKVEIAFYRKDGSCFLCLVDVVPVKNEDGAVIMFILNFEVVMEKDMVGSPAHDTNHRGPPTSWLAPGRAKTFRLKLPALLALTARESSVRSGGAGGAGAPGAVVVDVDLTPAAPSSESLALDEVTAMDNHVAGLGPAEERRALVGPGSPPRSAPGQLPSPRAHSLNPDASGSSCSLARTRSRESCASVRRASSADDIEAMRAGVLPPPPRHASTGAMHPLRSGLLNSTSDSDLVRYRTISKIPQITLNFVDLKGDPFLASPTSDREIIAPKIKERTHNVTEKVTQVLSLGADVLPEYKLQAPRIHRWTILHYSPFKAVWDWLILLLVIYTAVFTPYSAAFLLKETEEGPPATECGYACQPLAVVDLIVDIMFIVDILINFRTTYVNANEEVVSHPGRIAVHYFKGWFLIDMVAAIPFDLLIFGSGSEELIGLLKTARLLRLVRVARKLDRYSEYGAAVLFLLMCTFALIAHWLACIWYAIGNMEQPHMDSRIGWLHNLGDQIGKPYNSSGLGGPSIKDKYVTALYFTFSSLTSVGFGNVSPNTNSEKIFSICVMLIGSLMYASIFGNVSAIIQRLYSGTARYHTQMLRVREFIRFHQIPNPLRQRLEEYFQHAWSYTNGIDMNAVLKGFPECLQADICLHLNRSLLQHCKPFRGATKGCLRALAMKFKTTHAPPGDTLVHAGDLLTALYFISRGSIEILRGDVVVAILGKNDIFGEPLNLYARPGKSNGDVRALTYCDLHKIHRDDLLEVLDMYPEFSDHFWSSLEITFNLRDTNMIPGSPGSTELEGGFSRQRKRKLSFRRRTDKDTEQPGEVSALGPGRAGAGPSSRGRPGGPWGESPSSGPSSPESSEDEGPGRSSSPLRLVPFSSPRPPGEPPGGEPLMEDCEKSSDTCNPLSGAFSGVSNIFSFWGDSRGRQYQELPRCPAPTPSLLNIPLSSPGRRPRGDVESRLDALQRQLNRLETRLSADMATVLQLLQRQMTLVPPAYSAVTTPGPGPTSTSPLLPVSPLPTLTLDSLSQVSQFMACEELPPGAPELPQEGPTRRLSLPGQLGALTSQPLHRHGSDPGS

Structure (SMILES)	hERG current change (%, negative = inhibition) at 10uM
CC(NC(=O)c1ccc([N+](=O)[O-])cc1[N+](=O)[O-])c1ccc(-c2ccccc2)cc1 (stereo not drawn)	-1.64%
CC1CCCC(C)N1CCCNC(=O)Cn1cc2c(n1)CCCC2 (stereo not drawn)	-3.99%
CN(CC(=O)Nc1ccc2c(c1)OCO2)S(=O)(=O)c1cccs1	-26.9%
COc1ccc(C2(c3ccc(OC)cc3)NC(=O)N(CC(=O)Nc3ccc(OC(F)F)cc3)C2=O)cc1	-19.2%
C[C@]12CC[C@@H]3c4ccc(O)cc4CC[C@H]3[C@@H]1CC[C@@H]2OC(=O)CCC1CCCC1	14%
CCCN1CCN(c2ccc([N+](=O)[O-])cc2C#N)CC1	-72%
CNc1ncc(C(=O)c2ccccc2)s1	-1.56%
Cn1ncc2c(NCc3ccccc3)ncnc21	-11%
COc1ccccc1C(=O)N(CCN(C)C)c1nc2cc(C)cc(C)c2s1.Cl	-82%
CCCCN(C)Cc1c(C(=O)N2CCc3ccccc3C2)nc2ccc(Cl)cn12	-50.1%
Cc1cc(OCC(=O)NCc2ccccn2)cc(C)c1Br	-69.4%
CCOc1ccc(NC(=S)NCCCN2CCN(C3CCCCC3)CC2)cc1	-47.2%
CCOc1ccccc1N(CC(=O)NC1CCCC1)C(=O)CNC(=O)c1cccs1	-3.75%
COc1ccc(-c2nnc3ccc(SCC(=O)N4CCCC4)nn23)cc1	-15.2%
CC(=O)NC1CC2CCCC(C1)N2S(=O)(=O)c1ccccc1 (stereo not drawn)	16.3%
CC1(C)Cc2ccccc2-c2nnc(SCC(=O)Nc3nc4ccccc4s3)n21	-74.4%
Fc1ccccc1C1c2[nH]c3ccccc3c2CCN1Cc1ccoc1 (stereo not drawn)	-51.7%
CCN(CC)c1ccc2c(C)c(CN3CCOCC3)c(=O)oc2c1	-11.1%
O=C(c1cccc(-n2cccc2)c1)N1CCN(S(=O)(=O)c2ccccc2)CC1	-32%
Cc1cc(NCCN2CCOCC2)c2ccc3ccccc3c2n1	-69.5%
COc1cc(-c2nn3c(COc4ccccc4)nnc3s2)cc(OC)c1OC	14.8%

Structure (SMILES)	hERG current change (%, negative = inhibition) at 10uM
Cc1cc(N2CCN(C)CC2)nc2ccc(NC(=O)CCC(=O)NCCC(C)C)cc12	13.8%
COc1ccc(C(=O)Nc2ccccc2)cc1NC(=O)c1cccs1	-74%
Cc1ccc(S(=O)(=O)N(C)c2nc3ccccc3[nH]c2=S)cc1	4.41%
C/C(=N\NC(=O)c1cc(-c2ccc(Br)s2)[nH]n1)c1ccncc1	11.1%
OC(COc1ccccc1)CN1CCN(c2ncccn2)CC1 (stereo not drawn)	-22.9%
COCCNCC(=O)N1CCCCCC1.O=C(O)C(=O)O	-24.6%
O=C(COC(=O)c1ccc(Cl)c(S(=O)(=O)NCc2ccccc2)c1)NCC1CCCO1 (stereo not drawn)	-53%
CCCCNC(=O)O[C@H]1C[C@@H]2CCN3C(=O)CCC[C@H]([C@H]1CC)[C@H]23	-8.19%
Cc1nn(C(C)C(=O)NCc2ccccc2F)c(=O)c2nn(-c3ccccc3)c(C)c12 (stereo not drawn)	13.8%
CCN(CC)S(=O)(=O)c1ccc2c(c1)nc(SCC(=O)N(C)C1CCS(=O)(=O)C1)n2CC (stereo not drawn)	6.94%
Cc1ccc(CCNC(=O)CN(C)S(=O)(=O)c2ccc3c(c2)c(=O)n(C)c(=O)n3C)cc1	-11.7%
CS(=O)(=O)N1CCN(C/C=C/c2ccccc2)CC1	7.98%
c1ccc(CN2CCC(Nc3nc(-c4ccccc4)nc4ccccc34)CC2)cc1	-20.5%
Oc1ccc(-c2nc3ccccn3c2NCc2ccc3c(c2)OCO3)cc1	-45.8%
CCC(=O)Nc1ccc(S(=O)(=O)Nc2ccc(Cl)nn2)cc1.Cl	11.7%
COc1ccc(CCN(C)C/C=C/c2ccccc2)cc1OC	-64.6%
CCCCOc1ccc(OCCCN2CCOCC2)cc1.Cl	-23.1%
N#C/C(=C\c1ccc(F)cc1F)S(=O)(=O)c1ccccn1	6.77%
O=C(NCCc1ccccc1)c1c(O)c2cccc3c2n(c1=O)CC3	1.79%
CCOc1ncccc1C(=O)OCC(=O)c1ccc(C)c(C)c1	-20.2%
Cc1ccc(S(=O)(=O)NC(C)(C)CSc2ncccn2)cc1	-4.42%

From article PMC4336329 (PLoS ONE, 2015)
